# High-throughput results as filed in PubChem.
# NPR1 antag – Natriuretic polypeptide receptor (hNpr1) antagonism - Primary qHTS. HEK293 hNpr1 GloSensor cGMP, ANP-stimulated luminescence. Potency, µM (series often up to 46.3 µM), most hits filed as inhibitors. actives 1.6% (n = 76,000); calls by dose curve; also: nearly all actives have a fitted effect of over 60% in size
#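 HEK293 cells stably expressing human Npr1 and cGMP GloSensor pGS-40F, loaded 2 h with 2% GloSensor reagent, given compound 30 min at room temperature. Luminescence read before and 20 min after 0.1 nM hNppA.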
# FLuc inh – Firefly luciferase inhibition profiling of diverse chemical library using quantitative high-throughput screening; purified P. pyralis luciferase, luminescence, biochemical; Potency, µM (series often up to 115 µM), most hits filed as inhibitors; actives 2.5% (n = 76,000); AID 1347043, 2019; also: nearly all actives have a fitted effect of over 65% in size
#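 Purified 10nM P. pyralis luciferase with 10uM D-luciferin and 10uM ATP in 50mM Tris acetate pH 7.5, 10mM Mg acetate, 0.01% Tween-20, 0.05% BSA. qHTS titration; luminescence read by CCD imager.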
# HEK293 tox – Cytotoxic Profiling in HEK 293 Cell Line of Diverse Libraries Using Quantitative High-Throughput Screening; Potency, µM (series often up to 115 µM), hits mostly inhibitors; HEK 293 viability, ATP luminescence (CellTiter-Glo), 48-72 h; actives 6.6% (n = 94,000); also: nearly all actives have a fitted effect of over 60% in size
#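 Read-out: CellTiter-Glo ATP luminescence. Cells: HEK 293, 250 cells/well. Exposure: 48 or 72 hr, 37 degree Celsius.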
# 3T3 cytotox – Cytotoxic Profiling in NIH 3T3 Cell Line of Diverse Libraries Using Quantitative High-Throughput Screening; NIH 3T3 viability, CellTiter-Glo ATP luminescence, 48-72 h; Potency, µM (series often up to 96.7 µM), hits mostly inhibitors; actives 4.3% (n = 94,000); also: nearly all actives have a fitted effect of over 55% in size
#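 First NIH 3T3 cells are plated at 400 cells/well; next compound is pinned in; then plates incubate 48 or 72 hr at 37 °C; finally CellTiter-Glo is added and luminescence read after 10 min.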
# GPT2 inh – Primary qHTS assay for inhibitors of Glutamate pyruvate transaminase 2 (GPT2); Alanine aminotransferase 2 (Homo sapiens), Q8TD30; Recombinant GPT2, coupled pyruvate oxidase/HRP Amplex Red fluorescence; Potency, µM (titrated, usually from 57.7 µM), hits mostly inhibitors; actives 0.25% (n = 100,000); AID 1671188, 2021; also: nearly all actives have a fitted effect of over 60% in size
#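 Fluorescence read-out: pyruvate from GPT2 turnover coupled to pyruvate oxidase, HRP and Amplex Red (0.2mM ThPP, 0.2U/mL PO and HRP, 50uM Amplex final). Substrates 250uM a-KG, 2mM L-alanine; enzyme 10ng/uL; 30 min RT.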
# NPR1 antag cnf – Natriuretic polypeptide receptor (hNpr1) antagonism - Confirmation | shares compounds with NPR1 antag | HEK293 hNpr1 cGMP GloSensor luminescence, ANP-stimulated | Potency, µM (top dose mostly 57.6 µM), usual class: inhibitors | actives 76% (n = 1,400); calls by dose curve; also: nearly all actives have a fitted effect of over 70% in size
# Npr2 selectivity – Natriuretic polypeptide receptor (hNpr2) antagonism - Subtype selectivity assay; Potency, µM (series often up to 57.6 µM), most hits filed as inhibitors; AID 1347046, 2019; shares compounds with NPR1 antag; HEK293 hNpr2 GloSensor cGMP luminescence, CNP-stimulated; actives 67% (n = 1,400); calls by dose curve; also: nearly all actives have a fitted effect of over 70% in size
# Target sequence (P20594 whole entry, looked up): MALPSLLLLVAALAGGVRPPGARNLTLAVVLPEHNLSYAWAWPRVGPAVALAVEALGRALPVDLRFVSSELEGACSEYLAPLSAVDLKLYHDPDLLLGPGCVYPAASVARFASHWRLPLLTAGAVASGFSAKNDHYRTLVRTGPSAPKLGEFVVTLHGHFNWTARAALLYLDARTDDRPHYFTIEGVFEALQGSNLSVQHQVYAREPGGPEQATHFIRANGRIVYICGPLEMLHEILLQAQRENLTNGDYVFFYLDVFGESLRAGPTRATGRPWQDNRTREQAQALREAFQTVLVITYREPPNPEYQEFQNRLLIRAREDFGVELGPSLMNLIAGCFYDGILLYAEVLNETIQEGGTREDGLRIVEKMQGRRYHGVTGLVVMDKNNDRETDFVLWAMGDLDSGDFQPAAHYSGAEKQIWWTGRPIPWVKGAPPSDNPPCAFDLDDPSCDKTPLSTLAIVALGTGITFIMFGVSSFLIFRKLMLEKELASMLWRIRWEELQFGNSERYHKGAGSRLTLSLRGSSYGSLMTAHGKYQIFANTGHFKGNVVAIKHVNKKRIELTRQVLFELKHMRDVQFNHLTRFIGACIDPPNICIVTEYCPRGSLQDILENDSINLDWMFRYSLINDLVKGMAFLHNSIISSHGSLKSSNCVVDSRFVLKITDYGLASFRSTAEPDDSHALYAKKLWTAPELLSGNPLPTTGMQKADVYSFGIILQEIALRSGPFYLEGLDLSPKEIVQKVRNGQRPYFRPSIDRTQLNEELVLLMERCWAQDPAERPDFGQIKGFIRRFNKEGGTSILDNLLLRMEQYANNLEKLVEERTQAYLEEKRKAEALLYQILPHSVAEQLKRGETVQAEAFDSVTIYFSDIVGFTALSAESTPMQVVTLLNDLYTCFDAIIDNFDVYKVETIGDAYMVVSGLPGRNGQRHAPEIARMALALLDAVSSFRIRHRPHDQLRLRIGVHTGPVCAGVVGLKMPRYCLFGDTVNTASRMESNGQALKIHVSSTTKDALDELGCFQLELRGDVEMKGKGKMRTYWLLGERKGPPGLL
# FLuc counter – Natriuretic polypeptide receptor (hNpr1) antagonism - Confirmation firefly luciferase (FLuc) inhibition counterscreen | shares compounds with NPR1 antag | purified FLuc enzyme, luminescence, Km substrate | Potency, µM (doses to about 57.6 µM), actives largely listed as inhibitors | actives 0.7% (n = 1,400)
# GloSensor cGMP – Natriuretic polypeptide receptor (hNpr1) antagonism - Counterscreen GloSensor control cell line; shares compounds with NPR1 antag; HEK293 GloSensor cGMP, SNP-stimulated, luminescence; Potency, µM (titrated, usually from 57.6 µM), usual class: inhibitors; actives 69% (n = 1,400); calls by dose curve; also: nearly all actives have a fitted effect of over 70% in size
# A number is an active result; i = inactive; ? = inconclusive; nt = no result shown; [ ] = another dose, or the depositor's remark. In the library only some 10% were active in any assay of this set; here they are far more common. Unless noted, calls follow the shape of the dose curve; as a rule, active = well fitted curve in the direction sought with a large enough effect; inconclusive = small, poorly fitted or top-dose-only effect, or another doubt; inactive = no such curve, though single readings can be large; an effect the other way counts as inactive or inconclusive.
SMILES,NPR1 antag,FLuc inh,HEK293 tox,3T3 cytotox,GPT2 inh,NPR1 antag cnf,Npr2 selectivity,FLuc counter,GloSensor cGMP
COc1nccc(N2CCC(CC(=O)N(C)CCCc3c(C)nn(C)c3C)CC2)n1,11µM,i,?,?,i,22µM,?,i,19µM
O=C(c1ccc2c(c1)OCO2)N1CCN(c2cc(-c3ccc(Cl)cc3)[nH]n2)CC1,?,i,?,?,i,24.3µM,?,i,24.3µM
O=C(c1cccc2[nH]ccc12)N1CCC2(CC1)N=C(c1ccc(Cl)cc1)NO2,11.2µM,i,?,?,i,19.3µM,21.7µM,i,17.2µM
O=C(CCCn1nnnc1CN1CCOCC1)N1CCCCC1CCc1ccccn1 (stereo not given),i,i,i,i,i,nt,nt,nt,nt
CCOc1ccc(CC(=O)N2CCC[C@H]2c2nc(-c3ccccc3)no2)cc1OCC,i,i,?,?,i,nt,nt,nt,nt
O=C1COc2ccc(NCCc3ccccn3)nc2CN1Cc1ccc(C(F)(F)F)cc1,?,i,?,?,i,?,?,i,?
O=C(Nc1ccc(Cl)cc1Cl)c1c[nH]c2cccnc12,nt,nt,?,?,i,21.5µM,13.5µM,0.959µM,?
Cc1nn2c(c1-c1ccccc1Oc1ccccc1)N(CC1CC1)CCC2,?,i,28.2µM,31.6µM,i,39.6µM,35.3µM,i,39.6µM
CCCc1nc(NCc2nc(Cc3cccs3)no2)c2cnn(C)c2n1,13µM,i,45µM,?,i,22µM,22µM,i,22µM
Cn1cc(-c2cccc(O)c2)c2nc(COc3ccc(Cl)cc3)cn2c1=O,35µM,i,32µM,?,i,40µM,?,i,35µM
COc1ccc(Cl)cc1NC(=O)CCC1CCCN(C(=O)CCc2c(C)noc2C)C1 (stereo not given),i,i,?,i,i,nt,nt,nt,nt
COC(=O)C1=C(C)N=C2SC=C(CC(=O)N3CCCCC3)N2C1c1ccc(Cl)cc1 (stereo not given),?,i,?,i,?,?,?,i,i
Cc1ccc(C(=O)N2CCC(Cc3nc(-c4ccccc4)no3)CC2)c(C)c1,6.31µM,i,50.1µM,?,i,3.85µM,5.44µM,i,3.85µM
Cc1ccc(OCC(=O)c2ccc3c(c2)N(CCCC(=O)N2CCOCC2)C(=O)CO3)cc1C,i,i,?,i,i,nt,nt,nt,nt
CCOC(=O)C1CCCN(C(=O)c2cc(-c3ccc(Cl)cc3Cl)c3nncn3n2)C1 (stereo not given),nt,nt,?,?,i,nt,nt,nt,nt
COc1ncccc1-c1cnc2[nH]cc(CC(=O)Nc3ccccn3)c2c1,?,i,?,?,i,nt,nt,nt,nt
COCc1noc([C@@H]2CN(Cc3cnn(C(C)C)c3)C[C@H]2C(N)=O)n1,i,i,i,i,i,nt,nt,nt,nt
Cn1cc(CC(=O)N2CCCc3ncc(C(=O)Nc4cccc(Cl)c4)cc32)c2ccccc21,i,i,?,?,i,i,i,i,i
COc1ccc([S+](=O)([O-])N2CCC3(CC2)OCCN(CC2CC2)C3=O)cc1,?,i,?,?,i,31.4µM,?,i,31.4µM
O=C(c1ccc(F)cc1)N1CCC(N2CC3CCCN3C2=O)CC1 (stereo not given),i,i,?,?,i,nt,nt,nt,nt
O=C(c1ccc2c(c1)OCO2)N1CCC2(CC1)CC(c1cccnc1)=NO2,i,i,?,i,i,nt,nt,nt,nt
O=C(Nc1ccc(F)cc1)C1CCc2nc(N3CCN(C(=O)C4CCC4)CC3)sc2C1 (stereo not given),3.55µM,i,10µM,?,i,7.69µM,10.9µM,i,9.68µM
COc1ccc(C(=O)N2CCN(c3cc(-c4ccc(Cl)cc4)[nH]n3)CC2)cc1F,11.2µM,i,?,?,i,13.7µM,19.3µM,i,10.9µM
COc1ccccc1OCCNC(=O)C1CCN(c2cc(C(F)(F)F)nc(C)n2)CC1,?,i,?,?,i,i,i,i,i
O=C(Nc1ccc(Cl)cc1)c1nc2c(o1)CCN(Cc1cc(F)ccc1F)CC2,13µM,i,?,?,i,16µM,13µM,i,9.9µM
SMILES,NPR1 antag,FLuc inh,HEK293 tox,3T3 cytotox,GPT2 inh,NPR1 antag cnf,Npr2 selectivity,FLuc counter,GloSensor cGMP
Nc1nccc(N2CCCC(Cc3ccccc3F)(C(=O)O)C2)n1 (stereo not given),i,i,i,i,i[11.5 µM],nt,nt,nt,nt
O=C1COc2ccc(NCCOc3ccccc3)nc2CN1Cc1ccccc1F,22µM,i,?,?,i,31µM,35µM,i,31µM
COc1ccc(C(=O)Nc2ccc(-c3noc([C@@H]4CCCN4Cc4ccc(OC(F)(F)F)cc4)n3)cn2)cc1,11.2µM,i,?,?,i,12.2µM,10.9µM,i,10.9µM
O=C(c1ccncc1)N1CCC2(CC1)N=C(c1ccc(Cl)cc1)NO2,i,i,?,i,i,nt,nt,nt,nt
CC(C)c1nncn1C1CCN(S(=O)(=O)c2ccc(Br)s2)CC1,11µM,i,?,?,i,24µM,?,i,22µM
COc1cc(-c2cc(C)c3c(OC)ccc(OC)c3n2)cc2c1OCCNC2,?,i,?,20µM,i,?,?,i,i
OC1(CN2CCN(CCc3ccccn3)CC2)CCCNC1 (stereo not given),i,i,i,i,i,nt,nt,nt,nt
O=C([C@H]1C[C@H](Oc2ccccc2)CN1C(=O)c1cc(F)ccc1F)N1CCOCC1,i,?,i,i,i,nt,nt,nt,nt
CC1CCCN1c1ncnc2c1CN(c1ccc(Cl)cc1)C(=O)CN2C (stereo not given),i,i,i,i,i,nt,nt,nt,nt
CCCn1ncnc1C(C)NC(=O)C1CCN(C(=O)C2CC2)CC1 (stereo not given),i,i,i,i,i,nt,nt,nt,nt
CCS(=O)(=O)c1ccc2oc([C@H]3CCN(Cc4cccc(Cl)c4)C3)nc2c1,?,i,45µM,?,i,35µM,35µM,i,?
